Measurements from PubChem BioAssay.
Calls of active or inactive are those of the source. Rule as the data show it, unless noted: active = inhibition above about 80%; inactive = the rest.

Experiments:
[1] = growth inhibition, single agent or in combination, cell-based, chromothripsis tumors, cisplatin or BGB combos (AID 1671449); settings: LFS_MB_P medulloblastoma cells;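 also: cells exposed for 96 hours; 0% = vehicle DMSO and 100% = killing by high DMSO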
[2] = growth inhibition, single agent and combos, cell-based, chromothripsis tumors, cisplatin or BGB combos (AID 1671450); settings: HDN33 neuroblastoma cells, stronger effect = higher value;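 also: cells exposed to compound for four days; 0% = vehicle DMSO and 100% = cell killing by high DMSO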
[3] = growth inhibition, single agents and combos, ICB984, cell-based, cisplatin or BGB combos, synergistic combos for chromothripsis tumors (AID 1671451; call rule not given here;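 also: cells exposed for 96 hours before readout; 0% = vehicle DMSO and 100% = killing by high DMSO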); settings: ICB984 medulloblastoma cells, drug combinations, stronger effect = higher value
[4] = growth inhibition, single agents and combos, LFS_MB_1R, cell-based, cisplatin or BGB combos, synergistic combos for chromothripsis tumors (AID 1671452); settings: LFS_MB_1R medulloblastoma cells, stronger effect = higher value;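 also: cells exposed for 96 hours before readout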
[5] = growth inhibition, single agents and combos, HTB85, cell-based, BGB or cisplatin IC20 combos, synergistic combos for chromothripsis tumors (AID 1671453); settings: HTB85 osteosarcoma cells, drug combinations, stronger effect = higher value;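 also: cells exposed for 96 hours before readout; 0% = vehicle DMSO and 100% = high DMSO killing control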
[6] = growth inhibition, single agents and combos, CRL2098, cell-based, BGB or cisplatin IC20 combos, synergistic combos for chromothripsis tumors (AID 1671454); settings: CRL2098 osteosarcoma cells, drug combinations, stronger effect = higher value;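 also: cells exposed for 96 h before readout; 0% = vehicle DMSO and 100% = killing by high DMSO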
[7] = growth inhibition, single agents and combos, HD-MB03, cell-based, BGB or cisplatin IC20 combos, synergistic combos for chromothripsis tumors (AID 1671455; in the data active = inhibition above about 83%;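 also: 0% = vehicle DMSO and 100% = high DMSO as cytotoxic control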); settings: HD-MB03 medulloblastoma cells, stronger effect = higher value
[8] = growth inhibition, MDA-MB-436, cell-based, BGB or cisplatin combos, synergistic combos for chromothripsis tumors (AID 1671458; call rule not given here;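 also: cells exposed for 96 hours; 0% = vehicle DMSO and 100% = killing by high DMSO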); settings: MDA-MB-436 breast carcinoma growth inhibition, drug combinations, stronger effect = higher value
[9] = BT084 cell growth, single and combined drugs, ICGC_MB145, cisplatin and BGB IC40 combos (AID 1671461); settings: BT084 medulloblastoma cells, drug combinations, stronger effect = higher value;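 also: cells exposed to drugs for 96 hours; 0% = vehicle DMSO and 100% = high DMSO full killing control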
[10] = RCMB18 cell growth, single agent and combined, cisplatin and BGB IC40 combos (AID 1671462); settings: RCMB18 medulloblastoma cells, stronger effect = higher value;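 also: cells exposed to compound for four days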
[11] = CRL1545 cell growth, single agent and combined, cisplatin and BGB IC20 combos (AID 1671464); settings: CRL1545 osteosarcoma cells, stronger effect = higher value;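 also: cells exposed to compound for 96 hours before readout; 0% = vehicle DMSO and 100% = high DMSO killing control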
[12] = system: Hepatitis C virus NS3 helicase; assay: blockers of NS3h binding to ssDNA – biochemical, fluorescence polarization, LOPAC1280 library, primary screen (AID 687035; in the data active = inhibition above about 37%); settings: Purified HCV NS3 helicase, Cy5-dT15 ssDNA binding fluorescence polarization; stronger effect = higher value; concentration not given here
[13] = compounds altering Cy5-DNA-NS3h complex signal – biochemical, LOPAC1280, artefact control for HCV NS3 helicase inhibitor project (AID 687037; call rule not given here); settings: Cy5-DNA-NS3h complex fluorescence interference counterscreen
[14] = blockers of cellular phospholipid synthesis – cell-based, LOPAC library, screen 4, primary screen (AID 1347384; call rule not given here); settings: animal cells, phospholipid biosynthesis inhibition screen; at 10 µM
[15] = at 0.5 µM, stronger effect = higher value
[16] = measured here: combination with BGB IC20, at 0.005 µM
[17] = measured here: combination with BGB IC40, at 0.005 µM
[18] = measured here: combination with BGB IC40, at 0.05 µM
[19] = measured here: combination with cisplatin, at 0.5 µM, stronger effect = higher value
[20] = measured here: combination with cisplatin, at 5 µM, stronger effect = higher value
[21] = measured here: with BGB IC20 combination, at 0.5 µM
[22] = measured here: with cisplatin IC20 combination, at 0.5 µM
[23] = measured here: 5 uM single agent, at 5 µM
[24] = measured here: combination with cisplatin, at 0.5 µM
[25] = measured here: combination with cisplatin, at 5 µM
[26] = measured here: with BGB IC20, at 0.5 µM
[27] = measured here: with BGB IC20, at 5 µM
[28] = measured here: with cisplatin IC20, at 0.5 µM
[29] = measured here: with cisplatin IC20, at 5 µM
[30] = measured here: combination with BGB at IC20, at 0.5 µM
[31] = measured here: combination with cisplatin at IC20, at 0.5 µM
[32] = measured here: combo with BGB at IC20, at 0.5 µM
[33] = measured here: combo with cisplatin at IC20, at 0.5 µM
[34] = measured here: BGB combination, at 0.5 µM
[35] = measured here: BGB combination, at 5 µM
[36] = measured here: cisplatin combination, at 0.5 µM
[37] = measured here: cisplatin combination, at 5 µM
[38] = cisplatin combination, at 0.5 µM
[39] = measured here: BGB IC40 combination 0.05 uM, at 0.05 µM
[40] = measured here: BGB IC40 combination, at 0.05 µM

## O=c1cc(-c2cccc3c2Sc2ccccc2S3)oc(N2CCOCC2)c1
[1]; [15]
  inhibition: 81.3% (active)
[1]; [16]
  inhibition: -22.8%
[1]; [17]
  inhibition: -15.3%
[1]; [18]
  inhibition: -27.2%
[1]; [19]
  inhibition: 108%
[1]; [20]
  inhibition: -58.3%
[2]; BGB combo, at 5 µM
  inhibition: -23.9%
[2]; at 0.5 µM
  inhibition: -20.7% (inactive)
[2]; cisplatin combo, at 5 µM
  inhibition: -6.5%
[2]; [21]
  inhibition: -21.1%
[2]; [22]
  inhibition: -8.71%
[2]; single agent, at 5 µM
  inhibition: -26.1%
[3]; BGB IC20 combo, at 0.005 µM
  inhibition: -0.749%
[3]; BGB IC40 combo, at 0.005 µM
  inhibition: -24.9%
[3]; BGB IC40 combo, at 0.05 µM
  inhibition: 11.6%
[3]; at 0.5 µM
  inhibition: -26.5% (inactive)
[3]; cisplatin combo, at 0.05 µM
  inhibition: 9.17%
[3]; cisplatin combo, at 0.5 µM
  inhibition: -36.8%
[3]; cisplatin combo, at 5 µM
  inhibition: -31.3%
[3]; [23]
  inhibition: -22.7%
[4]; at 0.5 µM
  inhibition: -10.6% (inactive)
[4]; [18]
  inhibition: -24.7%
[4]; [24]
  inhibition: 9.6%
[4]; [25]
  inhibition: -31.9%
[5]; at 0.5 µM
  inhibition: -13.7% (inactive)
[5]; [26]
  inhibition: -13.9%
[5]; [27]
  inhibition: -31%
[5]; [28]
  inhibition: -8.83%
[5]; [29]
  inhibition: -19.5%
[5]; single agent, at 5 µM
  inhibition: -17.7%
[6]; at 0.5 µM
  inhibition: -29.5% (inactive)
[6]; [30]
  inhibition: -49.7%
[6]; [31]
  inhibition: -36.1%
[7]; at 0.5 µM
  inhibition: -12.6% (inactive)
[7]; [32]
  inhibition: -13%
[7]; [33]
  inhibition: -6.59%
[8]; at 0.5 µM
  inhibition: -26.6% (inactive)
[8]; [34]
  inhibition: -22.1%
[8]; [35]
  inhibition: -25.2%
[8]; [36]
  inhibition: -36.1%
[8]; [37]
  inhibition: -24.3%
[9]; at 0.5 µM
  inhibition: -24.9% (inactive)
[9]; [38]
  inhibition: -8.73%
[9]; cisplatin combination, at 5 µM
  inhibition: -21.4%
[9]; [39]
  inhibition: -12.1%
[9]; single agent, at 5 µM
  inhibition: -39.1%
[10]; at 0.5 µM
  inhibition: -11.1% (inactive)
[10]; cisplatin combo, at 5 µM
  inhibition: 5.15%
[10]; [40]
  inhibition: -26.8%
[10]; [24]
  inhibition: -2.95%
[10]; single agent, at 5 µM
  inhibition: -8.05%
[11]; at 0.5 µM
  inhibition: -32.7% (inactive)
[11]; [21]
  inhibition: -8.28%
[11]; [22]
  inhibition: -48.2%
[11]; single agent, at 0.05 µM
  inhibition: -20.3%
[11]; single agent, at 5 µM
  inhibition: -31.2%

## O=C(O)CCc1ccc(NCc2cccc(Oc3ccccc3)c2)cc1
[12]
  inhibition: 0% (inactive)
[13]
  fluorescence ratio (interference): 1 (inactive)
[14]
  outcome: inactive

## NC(=O)c1ccc2[nH]ccc2c1
[12]
  inhibition: 0% (inactive)
[13]
  fluorescence ratio (interference): 1 (inactive)
[14]
  outcome: inactive

## CCC(C)N(C)C(=O)c1cc2ccccc2c(-c2ccccc2Cl)n1 (stereo unspecified)
[12]
  inhibition: 0% (inactive)
[13]
  fluorescence ratio (interference): 1 (inactive)
[14]
  outcome: inactive

## O=c1[nH]c(-c2ccc(C(F)(F)F)cc2)nc2c1CSCC2
[1]; [15]
  inhibition: -18.1% (inactive)
[1]; [16]
  inhibition: 0.844%
[1]; [17]
  inhibition: 12.4%
[1]; [18]
  inhibition: -21.3%
[1]; [19]
  inhibition: -36.1%
[1]; [20]
  inhibition: -17.2%
[2]; BGB combo, at 5 µM
  inhibition: 8.65%
[2]; at 0.5 µM
  inhibition: -7.61% (inactive)
[2]; cisplatin combo, at 5 µM
  inhibition: 8.16%
[2]; [21]
  inhibition: -5.54%
[2]; [22]
  inhibition: -17.8%
[2]; single agent, at 5 µM
  inhibition: 38.9%
[3]; BGB IC20 combo, at 0.005 µM
  inhibition: -4.67%
[3]; BGB IC40 combo, at 0.005 µM
  inhibition: -45.8%
[3]; BGB IC40 combo, at 0.05 µM
  inhibition: -11.7%
[3]; at 0.5 µM
  inhibition: -27.1% (inactive)
[3]; cisplatin combo, at 0.05 µM
  inhibition: -15.7%
[3]; cisplatin combo, at 0.5 µM
  inhibition: -29.5%
[3]; cisplatin combo, at 5 µM
  inhibition: -33.3%
[3]; [23]
  inhibition: -7.99%
[4]; at 0.5 µM
  inhibition: -9.31% (inactive)
[4]; [18]
  inhibition: -26%
[4]; [24]
  inhibition: -13.9%
[4]; [25]
  inhibition: -59%
[5]; at 0.5 µM
  inhibition: -23.5% (inactive)
[5]; [26]
  inhibition: -23%
[5]; [27]
  inhibition: -21.9%
[5]; [28]
  inhibition: -30.4%
[5]; [29]
  inhibition: -19.6%
[5]; single agent, at 5 µM
  inhibition: 3.2%
[6]; at 0.5 µM
  inhibition: -39.2% (inactive)
[6]; [30]
  inhibition: -20.7%
[6]; [31]
  inhibition: -76.4%
[7]; at 0.5 µM
  inhibition: -8.71% (inactive)
[7]; [32]
  inhibition: -15.3%
[7]; [33]
  inhibition: -8.24%
[8]; at 0.5 µM
  inhibition: -4.6% (inactive)
[8]; [34]
  inhibition: -1.61%
[8]; [35]
  inhibition: -2.42%
[8]; [36]
  inhibition: -18.2%
[8]; [37]
  inhibition: -5.9%
[9]; at 0.5 µM
  inhibition: -4.59% (inactive)
[9]; [38]
  inhibition: -17.6%
[9]; cisplatin combination, at 5 µM
  inhibition: -12.8%
[9]; [39]
  inhibition: 7.96%
[9]; single agent, at 5 µM
  inhibition: -20.3%
[10]; at 0.5 µM
  inhibition: -18.1% (inactive)
[10]; cisplatin combo, at 5 µM
  inhibition: -47.8%
[10]; [40]
  inhibition: -24.5%
[10]; [24]
  inhibition: -29.6%
[10]; single agent, at 5 µM
  inhibition: 13.3%
[11]; at 0.5 µM
  inhibition: -34.9% (inactive)
[11]; [21]
  inhibition: -20.3%
[11]; [22]
  inhibition: -44.5%
[11]; single agent, at 0.05 µM
  inhibition: -54.3%
[11]; single agent, at 5 µM
  inhibition: -18.2%
